Drawing on the OligoGym collection, this text covers sensor-assay potency score (higher = more potent) for 60 sequences.

What all share (experiment): pooled miR-30 sensor sort-seq; sequence = guide strand
What all share (details): shRNA

The target in assay [1] is MMADHC.
Assay [2] addresses MKNK2.
In assay [3] the target is MLL.
Assay [4] deals with MIS12.
Assay [5] concerns the target MOBKL1B.
Assay [6] addresses MPG.
The target of assay [7] is MRC1L1.
The target in assay [8] is MRPL14.
The target of assay [9] is MRO.
The target of assay [10] is MRFAP1.
Note: reference of the scale not given here.

TGTATTGCACACTCTACTCTGG showed a sensor-assay potency score (higher = more potent) in assay [1] of 0.407.
Take TTATGCAGAAAGTCCAAGGCGC: the sensor-assay potency score (higher = more potent) in [2] is -0.181.
For TCAAACAGCATGTTCTGGCAGG, the sensor-assay potency score (higher = more potent) in assay [2] was -0.787.
Sequence TATACTTTTAGAATCTTTCTTC yielded a sensor-assay potency score (higher = more potent) in assay [3] of 0.988.
In [1], TTTTCTAAGAGCACTTCTCTTT registered a sensor-assay potency score (higher = more potent) of -0.6.
Same read-out and setting: the value for TTCTTCTGTGAAGCAGTCCCAT was -0.488.
Regarding TTTATCTTCAGGAAGCAAGATG, in assay [4], the sensor-assay potency score (higher = more potent) is -0.586.
Take TCCAGCTCGTTGAAGTGCCGGC: in [2], the sensor-assay potency score (higher = more potent) is -1.11.
Take TTCTGTTGTAGGCAGCTGCTGA: the sensor-assay potency score (higher = more potent) in assay [3] was -0.148.
In assay [3], TTAAAGTCCACTCTGATCCTGT displayed a sensor-assay potency score (higher = more potent) of 0.574.
TTGTGTTACAGTCAGAATCATT: in assay [1], the sensor-assay potency score (higher = more potent) is -1.32.
The sequence TTCTGCTTCACAATCCTCCTTA yielded a sensor-assay potency score (higher = more potent) in assay [3] of 0.726.
The sequence TTCAGTCTTGTACTTCTCCTGT had a sensor-assay potency score (higher = more potent) in assay [4] of 0.0481.
TTTTCGTCGTTCTAGATCCAAA had a sensor-assay potency score (higher = more potent) in [3] of -1.11.
For TTGTCGGGGAACTCGTACTTGC, the sensor-assay potency score (higher = more potent) in assay [2] is -1.05.
On to TTTTTTGCTCTTCTAATTCTGC, for which the sensor-assay potency score (higher = more potent) in assay [4] is -0.78.
TAGGACGTTCCTGTGTCCCTGG registered a sensor-assay potency score (higher = more potent) in assay [2] of 0.366.
The sequence TTCGAGAGCATATATCTGGAGG had a sensor-assay potency score (higher = more potent) in assay [1] of -0.923.
Same read-out and setting: the value for TTTCACTTGATAAAGGTTCTGC was 0.549.
As for AATATTAGTACCATCTGCCCAG, in assay [5], the sensor-assay potency score (higher = more potent) was 0.0511.
Same read-out and setting: in the case of TAATTCTTGAAGAGGTGCCAGC it was -0.967.
As to TCATGCAGAAGTACATGCCGTA, in assay [6], the sensor-assay potency score (higher = more potent) amounted to 0.083.
In assay [7], TTGCTCATGAATCTCTGTGATG gave a sensor-assay potency score (higher = more potent) of -0.904.
The same measure, in the same setting: the value for TAAAGCTACACAATCATTCCGT was 0.804.
In [8], TTGTTGGAGTCGAATCTGGGGG displayed a sensor-assay potency score (higher = more potent) of -0.711.
As to TACAGCTTGAAACACAAGCTTG, in assay [7], the sensor-assay potency score (higher = more potent) was -1.09.
Still for that read-out and setting: in the case of TAACAACACAGTCAGCATCTTC it was -0.367; in that of TTATAGATTAAAAATTGCCTGG, -0.0737.
Regarding TTTCTTATACTTTCTCACCTTG, the sensor-assay potency score (higher = more potent) in [9] is -0.188.
The same measure, in the same setting: in the case of TAGTGTTCCTTTGATCTTCTTC it was 0.466; in that of TTTTCTTATACTTTCTCACCTT, 0.132.
Take TTCTGAATTGACATCATTCAGC: the sensor-assay potency score (higher = more potent) in assay [7] is -0.303.
Turning to TCATCATCTAATAAAGTCCTGG, the sensor-assay potency score (higher = more potent) in assay [9] is -0.176.
Regarding TTAATTCGTGTCCCCACAGGGT, the sensor-assay potency score (higher = more potent) in [8] is -1.22.
As for TTTGATCTTCTTCACTCTGGAA, the sensor-assay potency score (higher = more potent) in [9] was -0.504.
TTGTTTTCAAACTTGAACGGGA: in assay [7], the sensor-assay potency score (higher = more potent) worked out at 0.456.
In assay [8], TTATAGACATGGATGCAGCGAG yielded a sensor-assay potency score (higher = more potent) of -0.0779.
The same measure, in the same setting: in the case of TAGTATCTGGTCGCCCACCTTG it was -1.26.
For the sequence TTTGATCTGGATGAGCATATTG, the sensor-assay potency score (higher = more potent) in assay [10] is -1.65.
TATCATTGATGTCCTTTTCTGC gave a sensor-assay potency score (higher = more potent) in assay [9] of -0.559.
TTTCTCATCTCTGTGAATCTTG: in assay [7], the sensor-assay potency score (higher = more potent) turned out to be 0.274.
Sequence TCCTCGGCCTTCTCGCACCTCT showed a sensor-assay potency score (higher = more potent) in assay [10] of -1.7.
Regarding TTTCTGAACAATCCTATCCAAA, the sensor-assay potency score (higher = more potent) in assay [7] was -1.03.
Same read-out and setting: in the case of TAGAGAGTGATAGCAACCCAGT it was -0.877.
ATGAGCATATTGTCCATCTCCC: in assay [10], the sensor-assay potency score (higher = more potent) was -0.693.
For TGAATCGCACTCAGACTCCCAG, the sensor-assay potency score (higher = more potent) in assay [8] was -0.455.
In the case of TTCTCCTCGGCCTTCTCGCACC, in [10], the sensor-assay potency score (higher = more potent) was -1.46.
Still for that read-out and setting: the value for TTCGCAATCTCCTTGGCCTTCT was -0.202.
For TTGGGTTCGGGAGTCGTCGTGG, the sensor-assay potency score (higher = more potent) in assay [7] worked out at 0.34.
AAGAACTGCAGGATCTCTGGAT displayed a sensor-assay potency score (higher = more potent) in assay [9] of 0.374.
On to CTGGATGAGCATATTGTCCATC, for which, in assay [10], the sensor-assay potency score (higher = more potent) was -2.34.
AGCACCTCCACTTCCTCCGGTT returned a sensor-assay potency score (higher = more potent) in assay [10] of -1.22.
Still for that read-out and setting: in the case of TTGACCAGAATCCATTGGCTGG it was -0.987.
The same measure, in the same setting: the value for TTGATCTGGATGAGCATATTGT was -0.361.
For TTTGCAAGCCTTGGCAACCTGG, the sensor-assay potency score (higher = more potent) in assay [9] is -1.05.
In turn, TTGATCTTCTTCACTCTGGAAG yielded a sensor-assay potency score (higher = more potent) in assay [9] of -0.557.
For the sequence TATCCGCCGGACCAGCTCCACC, the sensor-assay potency score (higher = more potent) in [10] was -1.87.
In turn, TTGTTTTGCAAGCCTTGGCAAC returned a sensor-assay potency score (higher = more potent) in assay [9] of -1.43.
Regarding TATAGTAACAGTGACCATGGAA, in assay [7], the sensor-assay potency score (higher = more potent) amounted to 0.0156.
Consider TCTCCTTGGCCTTCTCCTCGGC, for which the sensor-assay potency score (higher = more potent) in [10] is -0.368.
